Consider 36 compounds from PubChem BioAssay.

Active and inactive are the calls of the source.
Note: test concentration not given here.

One assay is described as follows: S. pombe growth modifiers, basal conditions – strain 972, OD600, 24 h, no modulator, primary screen (AID 1090).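 Note: basal condition with compound alone and no growth modifier present.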 The following applies: S. pombe 972 growth, higher = more signal, called active from +8 up or from −8 down.
Regarding `C=C[C@@H](OC)[C@H](OC(=O)Nc1ccc(OC)cc1)c1ccc(O)c(F)c1`, the z-score is -4.59 (inactive). Still for that read-out and setting: under `C=CCC(OC(C)=O)[C@@H]1[C@@H](N(Cc2ccc(-c3cccc(C(F)(F)F)c3)o2)C(=O)c2ccc(-c3ccccc3)cc2)c2cc(OCCCO)ccc2N1C(=O)Cc1ccc2ccccc2c1` (stereo partly specified) stands 0.863 (inactive); under `CCOC(=O)C1=C[C@@H](c2ccccc2)N(S(=O)(=O)c2ccc(C)cc2)[C@H]1c1ccc(OC)cc1`, 1.29 (inactive); under `CS(=O)(=O)CCOC(=O)C1=CC(CCCO)=CC(c2ccc(CN3CCCC3)cc2)N(Cc2sc3ccccc3c2Cl)C=C1C(=O)OCCS(C)(=O)=O` (stereo unspecified), -5.83 (inactive). On the same count and under the same terms, with `CCOC(=O)C[C@H]1[C@H](OC(=O)Cc2ccc3c(c2)OCO3)[C@@H](NC(=O)c2ccc3ccccc3n2)c2cc(OCCCO)ccc2N1C(=O)c1ccc2ccccc2n1` the figure was -1.99 (inactive); with `C=CCC(OC(C)=O)[C@@H]1[C@@H](N(Cc2ccc(-c3ccccc3)cc2)C(=O)c2ccc(-c3ccccc3)cc2)c2cc(OCCCO)ccc2N1C(=O)c1ccc2ccccc2c1` (stereo partly specified), 0.109 (inactive). Regarding `Cc1ccc(NN2C(C(O)c3c(F)cccc3Cl)C=CC3C(=O)N(C4CCCCC4)C(=O)C32)cc1` (stereo unspecified), the z-score was -0.362 (inactive). For `CN(C)C(=O)[C@]1(Cc2ccccc2CN=[N+]=[N-])N=C(c2ccc(OCCCO)cc2)O[C@@H]1c1ccccc1`, the z-score was -1.07 (inactive). Still for that read-out and setting: with `Cc1ccc(S[C@]2(C(=O)O)CC(=O)N(C3CCCCC3)[C@@H]2c2ccc(CO)cc2I)cc1` the figure was -0.472 (inactive); with `CCOC(=O)C[C@H]1[C@H](OC(=O)c2cc3ccccc3oc2=O)[C@@H](NC(=O)CC(C)C)c2cc(OCCCO)ccc2N1C(=O)c1ccc2ccccc2n1`, 0.376 (inactive). On the same count and under the same terms, under `CCOC(=O)C[C@H]1[C@H](OC(=O)c2ccc(-c3ccccc3)cc2)[C@@H](NC(=O)CC(C)C)c2cc(OCCCO)ccc2N1C(=O)c1ccc2ccccc2n1` stands -0.832 (inactive); under `CCOC(=O)C[C@H]1[C@H](OC(=O)c2ccc(C(=O)c3ccccc3)cc2)[C@@H](NC(=O)c2ccc3ccccc3n2)c2cc(OCCCO)ccc2N1C(=O)Cc1ccc(OC)cc1`, 1.04 (inactive). Same read-out and setting: under `COc1ccc([Si](C)(C)[C@@H]2[C@@H](CC(=O)N(CCO)Cc3ccccc3)O[C@]3(C(=O)N(Cc4cccc(N5CCCCC5=O)c4)c4ccccc43)[C@H]2C)cc1` stands -0.0344 (inactive); under `COC(=O)[C@]1(CCS(=O)(=O)c2ccccc2)N=C(c2ccc(OCCCO)cc2)O[C@@H]1c1ccccc1N=[N+]=[N-]`, -2.44 (inactive). Consider `COC(=O)[C@@]1(Cc2ccccc2)[C@H]2c3cc(C(=O)N4CCCC4)n(CCc4ccccn4)c3C[C@H]2CN1C(=O)c1ccccc1`, for which the z-score is 0.741 (inactive).

On to `CCCN1C(=O)[C@@]2(Cc3ccccc31)N=C(c1ccc(OCCCO)cc1)O[C@H]2c1ccccc1`, for which the z-score was -7.39 (inactive).

As for `COC(=O)[C@@]1(Cc2ccc(F)cc2)[C@H]2c3cc(C(=O)N(C)C)n(Cc4ccc(OC(F)(F)F)cc4)c3C[C@H]2CN1C(=O)c1ccccc1`, the z-score was 1.13 (inactive). On the same count and under the same terms, with `CC(=O)N1CC2(CC2)CC1c1ccccc1` (stereo unspecified) the figure was 0.661 (inactive); with `CC(C)[Si](C#CCCCC#N)(O[C@H](c1ccccc1)c1cn(Cc2ccccc2)nn1)C(C)C`, -2.74 (inactive). The same measure, in the same setting: with `COCCOC(=O)N1C(=O)[C@@]2(c3cc(C#CC4(O)CCCCCC4)ccc31)[C@H](c1ccc(O)cc1)N1[C@H](c3ccccc3)[C@H](c3ccccc3)OC(=O)[C@H]1[C@@H]2C(=O)N1CCN(c2ncccn2)CC1` the figure was -0.247 (inactive). Same read-out and setting: with `CC1=C2[C@@H](CCc3ccccc3)OB(O)C[C@@H]2[C@@H]2C(=O)N(Cc3ccccc3)C(=O)[C@@H]2C1` the figure was -2.47 (inactive). `CCOC(=O)C[C@H]1[C@H](OC(=O)Cc2ccc3c(c2)OCO3)[C@@H](NC(=O)C2CCCCC2)c2cc(OCCCO)ccc2N1C(=O)c1ccccc1`: the z-score was -0.432 (inactive). The same measure, in the same setting: under `COCCCNC(=O)[C@@]1(CCC(=O)OC(C)(C)C)N=C(c2ccc(OCCCO)cc2)O[C@H]1c1ccccc1N=[N+]=[N-]` stands 0.362 (inactive). Still for that read-out and setting: with `[N-]=[N+]=Nc1ccccc1C[C@]1(C(=O)NCC(O)CO)COC(c2ccc(OCCCO)cc2)=N1` (stereo partly specified) the figure was -0.13 (inactive); with `CCCC[C@@H](O)C1=C(COC)C[C@H]2C(=O)N(C)C(=O)[C@H]2[C@H]1CO`, -1.77 (inactive). On the same count and under the same terms, under `CCCCCCc1nc(Cc2cc(OC)c(OC)c(OC)c2)cc2c1[Si](C(C)C)(C(C)C)OC2` stands -0.0595 (inactive).

A short description of a further assay: budding yeast growth modifiers under rapamycin – strain BY4716, OD600, 96 h, primary screen (AID 1091). The following applies: S. cerevisiae BY4716 + rapamycin, higher = more signal, called active from +8 up or from −8 down.
For the compound `N#Cc1ccc(NN2C(C(O)c3ccc(Br)cc3)C=CC3C(=O)N(c4ccccc4)C(=O)C32)cc1` (stereo unspecified), the z-score is 0.297 (inactive). On the same count and under the same terms, under `CC1CC/C=C\[C@H]2OC34C=CCN(c5ccc(Cl)cc5)C(=O)[C@H]3N(C(C)CO)C(=O)[C@]4(C)C2C(=O)O1` (stereo partly specified) stands 0.334 (inactive). On the same count and under the same terms, under `CO[C@H]1O[C@H](CO)[C@@H](OC(=O)Nc2ccc(Br)cc2)[C@@H]2OC(=O)[C@@H](Cc3ccccc3)C/C=C/C[C@H](Cc3ccccc3)C(=O)O[C@@H]12` stands 3.58 (inactive). The same measure, in the same setting: with `CCOC(=O)C[C@H]1[C@H](OC(=O)c2cc3ccccc3oc2=O)[C@@H](NC(=O)c2ccccc2)c2cc(OCCCO)ccc2N1C(=O)c1ccccc1` the figure was -0.277 (inactive); with `O=C1OCCC=C[C@H]2OC34C=CCN(c5ccc6ccccc6c5)C(=O)[C@H]3N(CCCO)C(=O)[C@@H]4C12` (stereo partly specified), 0.345 (inactive). On to `O=C1C2C=CC(C(O)C3CC=CCC3)N(Nc3ccccc3)C2C(=O)N1c1ccccc1` (stereo unspecified), for which the z-score is 0.662 (inactive).

On to `Cc1ccc(S[C@]2(C(=O)NC(C)C)CC(=O)N(Cc3cc(C(F)(F)F)cc(C(F)(F)F)c3)[C@@H]2c2ccc(CO)cc2)cc1`, for which the z-score was -0.864 (inactive).

For `CCOC(=O)C[C@H]1[C@H](OC(=O)c2ccccc2-c2ccccc2)[C@@H](NC(=O)c2ccc3ccccc3n2)c2cc(OCCCO)ccc2N1C(=O)Cc1ccc(OC)cc1`, the z-score is -0.0843 (inactive).

In the case of `CC(C)c1ccc(NN2C(C(O)c3ccc(C#N)cc3)C=CC3C(=O)N(c4ccccc4)C(=O)C32)cc1` (stereo unspecified), the z-score was 0.44 (inactive). `CCC#CCN(Cc1ccccc1Br)[C@H](/C=C/C1CC1)[C@@H](O)Cc1ccccc1`: the z-score is -1.72 (inactive).

Take `C=C[C@@H](OC)[C@H](OC(=O)Nc1ccc(OC)cc1)c1ccc(O)c(F)c1`: the z-score is 0.144 (inactive). The same measure, in the same setting: under `C=CCC(OC(C)=O)[C@@H]1[C@@H](N(Cc2ccc(-c3cccc(C(F)(F)F)c3)o2)C(=O)c2ccc(-c3ccccc3)cc2)c2cc(OCCCO)ccc2N1C(=O)Cc1ccc2ccccc2c1` (stereo partly specified) stands 1.09 (inactive); under `CCOC(=O)C1=C[C@@H](c2ccccc2)N(S(=O)(=O)c2ccc(C)cc2)[C@H]1c1ccc(OC)cc1`, 0.698 (inactive); under `CS(=O)(=O)CCOC(=O)C1=CC(CCCO)=CC(c2ccc(CN3CCCC3)cc2)N(Cc2sc3ccccc3c2Cl)C=C1C(=O)OCCS(C)(=O)=O` (stereo unspecified), -1.41 (inactive). On the same count and under the same terms, with `CCOC(=O)C[C@H]1[C@H](OC(=O)Cc2ccc3c(c2)OCO3)[C@@H](NC(=O)c2ccc3ccccc3n2)c2cc(OCCCO)ccc2N1C(=O)c1ccc2ccccc2n1` the figure was -0.727 (inactive); with `C=CCC(OC(C)=O)[C@@H]1[C@@H](N(Cc2ccc(-c3ccccc3)cc2)C(=O)c2ccc(-c3ccccc3)cc2)c2cc(OCCCO)ccc2N1C(=O)c1ccc2ccccc2c1` (stereo partly specified), -0.38 (inactive); with `Cc1ccc(NN2C(C(O)c3c(F)cccc3Cl)C=CC3C(=O)N(C4CCCCC4)C(=O)C32)cc1` (stereo unspecified), -0.262 (inactive). Same read-out and setting: with `CN(C)C(=O)[C@]1(Cc2ccccc2CN=[N+]=[N-])N=C(c2ccc(OCCCO)cc2)O[C@@H]1c1ccccc1` the figure was 20.8 (active). Turning to `Cc1ccc(S[C@]2(C(=O)O)CC(=O)N(C3CCCCC3)[C@@H]2c2ccc(CO)cc2I)cc1`, the z-score is 0.253 (inactive). Still for that read-out and setting: under `CCOC(=O)C[C@H]1[C@H](OC(=O)c2cc3ccccc3oc2=O)[C@@H](NC(=O)CC(C)C)c2cc(OCCCO)ccc2N1C(=O)c1ccc2ccccc2n1` stands 0.665 (inactive); under `CCOC(=O)C[C@H]1[C@H](OC(=O)c2ccc(-c3ccccc3)cc2)[C@@H](NC(=O)CC(C)C)c2cc(OCCCO)ccc2N1C(=O)c1ccc2ccccc2n1`, -0.656 (inactive). The same measure, in the same setting: under `CCOC(=O)C[C@H]1[C@H](OC(=O)c2ccc(C(=O)c3ccccc3)cc2)[C@@H](NC(=O)c2ccc3ccccc3n2)c2cc(OCCCO)ccc2N1C(=O)Cc1ccc(OC)cc1` stands 0.949 (inactive); under `COc1ccc([Si](C)(C)[C@@H]2[C@@H](CC(=O)N(CCO)Cc3ccccc3)O[C@]3(C(=O)N(Cc4cccc(N5CCCCC5=O)c4)c4ccccc43)[C@H]2C)cc1`, 3.5 (inactive); under `COC(=O)[C@]1(CCS(=O)(=O)c2ccccc2)N=C(c2ccc(OCCCO)cc2)O[C@@H]1c1ccccc1N=[N+]=[N-]`, 35.7 (active).

`COC(=O)[C@@]1(Cc2ccccc2)[C@H]2c3cc(C(=O)N4CCCC4)n(CCc4ccccn4)c3C[C@H]2CN1C(=O)c1ccccc1`: the z-score is 0.0746 (inactive). Still for that read-out and setting: with `CCCN1C(=O)[C@@]2(Cc3ccccc31)N=C(c1ccc(OCCCO)cc1)O[C@H]2c1ccccc1` the figure was 0.99 (inactive); with `COC(=O)[C@@]1(Cc2ccc(F)cc2)[C@H]2c3cc(C(=O)N(C)C)n(Cc4ccc(OC(F)(F)F)cc4)c3C[C@H]2CN1C(=O)c1ccccc1`, 1 (inactive). Consider `CC(=O)N1CC2(CC2)CC1c1ccccc1` (stereo unspecified), for which the z-score was 0.218 (inactive). The same measure, in the same setting: with `CC(C)[Si](C#CCCCC#N)(O[C@H](c1ccccc1)c1cn(Cc2ccccc2)nn1)C(C)C` the figure was -2.8 (inactive); with `COCCOC(=O)N1C(=O)[C@@]2(c3cc(C#CC4(O)CCCCCC4)ccc31)[C@H](c1ccc(O)cc1)N1[C@H](c3ccccc3)[C@H](c3ccccc3)OC(=O)[C@H]1[C@@H]2C(=O)N1CCN(c2ncccn2)CC1`, 1.07 (inactive).
